High-throughput results: PubChem BioAssay, National Center for Advancing Translational Sciences (NCATS)
Pf Dd2 inh = blocks in vitro growth of P. falciparum Dd2; P. falciparum Dd2 growth, SYBR Green, 72 h; Potency, µM (doses to about 28.9 µM), hits mostly inhibitors; hit rate 4.3% among 120,000; AID 1347417; active = well fitted inhibition curve with a large enough effect; also: nearly all actives have a fitted effect of over 65% in size
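Infected erythrocytes (Dd2, 0.3% parasitemia, 2.5% hematocrit final) are added to compound in RPMI-1640/Albumax II medium, grown 72 h at 37C in low oxygen, then lysed with saponin/Triton-X containing SYBR Green and read by fluorescence.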
A number is an active result; - = inactive. Many of the other results were omitted from the sample, so hits are more common in it than they were.

SMILES	Pf Dd2 inh
CN1Cc2ccc(Nc3ccccc3)nc2C(C)(C(=O)NCCc2cnc[nH]2)C1 (centres undefined)	-
COc1cc(-c2onc(C)c2C(=O)NCCCc2ccccc2)cc(OC)c1OC	11.2µM
CN(C)S(=O)(=O)N1CCC(N2C(=O)C3(CCCCC3)C2c2ccccc2)CC1 (centres undefined)	-
COc1ccc(-c2noc([C@@H]3CCCN3C(=O)Cc3ccc(F)cc3)n2)cc1OC	-
Cc1ccc(CN2CCCCC23Cc2ccccc2CNC3=O)cc1C (centres undefined)	7.9µM
O=C(Nc1ccccc1)c1nc2c(o1)CCN(Cc1ccccn1)CC2	-
O=C(Cc1ccccc1)Nc1sc2c(c1C(=O)Nc1ccccc1Cl)CCCC2	-
CCc1noc(-c2cn(C3CCN(C(=O)c4ccc(F)c(F)c4)C3)nn2)n1 (centres undefined)	-
Cn1nnc(-c2ccc(C(=O)NC3CCC(n4cnnc4)CC3)cc2)n1 (centres undefined)	-
Cc1noc(-c2nc(-c3ccccc3C)no2)n1	-
CCC(=O)N1CCc2cc(Br)cc(S(=O)(=O)N3CCCC(C(=O)Nc4ccc(CC)cc4)C3)c21 (centres undefined)	-
O=C(c1cccs1)N1CCC2(CC1)CC(OCC1CC1)CCO2 (centres undefined)	-
Cc1cc(F)ccc1OCC(=O)c1ccc2c(c1)N(C(C)C(=O)N1CCCCC1)C(=O)CO2 (centres undefined)	-
CCC(=O)N1CCc2cc(Br)cc(S(=O)(=O)N3CCCC(C(=O)NCc4ccc(C)cc4)C3)c21 (centres undefined)	-
CCOc1ccc(-c2cccc3c2CCNC3)cc1C(N)=O	-
Cc1nc(-c2ccccc2Br)cc([C@H]2CN3CC[C@H]2C[C@@H]3CNC(=O)c2ccco2)n1	-
COc1ccc([S+](=O)([O-])N2CC3(CCN(CC(=O)O)CC3)c3cc(OC)c(OCC4CCCC4)cc32)cc1	-
Cn1nnnc1SCCCNCc1cc(Cl)ccc1OCc1ccccc1	7.94µM
COc1ccc2c(c1)C1(CCN(S(=O)(=O)c3cccc(F)c3)C1)C(=O)N2 (centres undefined)	-
CCNc1cc(N2CCC(CCC(=O)O)CC2)ncn1	-
CN(C)C[C@@H]1CN(S(C)(=O)=O)C[C@H]1NC(=O)Cn1c(=O)oc2ccccc21	-
COc1cc(-c2cc(C)c3c(OC)ccc(OC)c3n2)cc2c1OCCNC2	11.2µM
COc1ccc2[nH]c(C(=O)NCC(=O)N3CCCCCCNC(=O)CC3c3ccccc3)cc2c1 (centres undefined)	5µM
CC(C)c1nnsc1Cn1ncc(N(C)CCc2ccccc2)cc1=O	-
COc1cccc([S+](=O)([O-])N2CCC3(CC2)NC(=O)c2ccccc2O3)c1	-
SMILES	Pf Dd2 inh
CCC(=O)N1CCc2cc(Br)cc(S(=O)(=O)NCc3ccccc3)c21	-
CN(C)C[C@@H]1CN(c2ncccn2)C[C@H]1NC(=O)c1ccncn1	-
COc1cccc(CN2CCC23Cc2ccccc2NC3=O)c1 (centres undefined)	-
C=CCOc1cc(C)c2c(c1C)[C@H](O)C([C@H](C)C(=O)N(C)Cc1ccccc1)CC2 (some centres undefined)	-
O=[S+]1([O-])NCC2(CCN(CC3CCOCC3)C2)Oc2ncccc21 (centres undefined)	-
CC(=O)N1CCC(NC[C@H]2O[C@H](Cc3cc(COc4ccccc4)on3)CC[C@@H]2O)CC1	-
O=[S+]([O-])(Nc1ccccc1)c1ccc2c(c1)OCCN(Cc1ccncc1F)C2	5.01µM
O=C([C@@H]1C[C@H](Oc2cccnc2)CN1C(=O)CCc1c[nH]c2ccccc12)N1CCOCC1	4µM
O=C1CCN(S(=O)(=O)c2ccc3c(c2)CCC3)CCCCCCN1	-
Cc1cc(Cn2cc3c4c(cccc42)[C@H](CC(C)C)N[C@H](C(=O)NCc2ccccn2)C3)no1	12.6µM
O=C(C1CCCC1)N1CC2(CCN(Cc3cccnc3)CC2)Cc2ccccc21	10µM
Cn1cc(S(=O)(=O)c2ccccc2)c(=O)c2cc(F)c(N3CCN(c4ccccc4)CC3)cc21	7.08µM
O=C(NC1CCCC1)N1CC(c2nnc(-c3ccncc3)o2)C2(CCOCC2)C1 (centres undefined)	-
CN(C)c1nccnc1OC1CCN(C(=O)c2ccncc2)C1 (centres undefined)	-
CCCCNc1nc2c(S(=O)(=O)c3ccc(Cl)cc3)nnn2c2ccsc12	-
Cc1cccc(-c2nn3c(=O)cc(CN4CCN(C(=O)c5ccccc5Br)CC4)nc3s2)c1	-
N#Cc1ccc(CN2CCCCCNC(=O)[C@@H]3CCC[C@@H]32)cc1	-
O=C(NCC1CCCO1)C1COC2(CCN(C(=O)c3ccccc3F)CC2)N1C(=O)c1ccccc1 (centres undefined)	-
O=C1NCc2ccccc2CC12CCCN2Cc1ccc(F)cc1F (centres undefined)	-
